From PubChem BioAssay AID2017 (National Center for Advancing Translational Sciences (NCATS), 2009)
Records with an inconclusive call do not appear. The source made the active and inactive calls. The call rests on the fitted dose curve; in most records, active means well fitted curve in the direction sought with a large enough effect; inconclusive means small, poorly fitted or top-dose-only effect, or another doubt; inactive means no such curve, though single readings can be large or run the other way.

Each molecule was assayed on 4-diphosphocytidyl-2-C-methyl-D-erythritol kinase IspE (bacterial, species not stated) (assay: Confirmatory Assay for Inhibitors of Human Galactokinase (GALK): CDP-Me assay counterscreen). Settings: ATP depletion, Kinase-Glo luminescence; series mostly up to 115 µM.
Outline: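 CMK (0.25 ug/mL) with 15 uM ATP and 30 uM CDP-ME in 20 mM HEPES pH8.0, 5 mM MgCl2, 40 mM KCl, 1 mM DTT, 0.01% BSA; 1 h room temperature. Residual ATP read by Kinase-Glo Plus luminescence.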

**Q.** Which outcome does the source give for COc1ccc(C/C(O)=C(\C#N)c2nc3ccccc3s2)cc1 here?
**A.** Its outcome is “inactive”.

**Q.** With Cc1snc(S(=O)(=O)/C(C#N)=N/Nc2cccc(C(F)(F)F)c2)c1C#N as the molecule, how does the outcome read?
**A.** The outcome was “inactive”.

**Q.** How did the outcome turn out when CC1(C)CC(=O)C2=C(C1)NC(Nc1nc3ccccc3o1)=NC21CCCC1 was run?
**A.** The outcome was “inactive”.

**Q.** How did the outcome turn out when O=C1c2ccccc2C(=O)C12OC2c1cccc2ccccc12 (stereo unspecified) was run?
**A.** The outcome was “inactive”.

**Q.** How did the outcome turn out when Cc1ccc(C)c(CN2C(=O)CSc3ccc(C(=O)NCCN4CCOCC4)cc32)c1 was run?
**A.** Its outcome is “inactive”.

**Q.** COc1ccc2cc(C(N)=O)c(=Nc3ccc(C)cc3)oc2c1 was tested. Which outcome did it give?
**A.** The outcome was “inactive”.

**Q.** With O=C1C(C2=C(O)c3ccccc3C2=O)=Nc2ccccc21 as the molecule, how does the outcome read?
**A.** Its outcome is “inactive”.

**Q.** O=C(O)c1ccc(NC2=C/C(=N/S(=O)(=O)c3ccccc3)c3ccccc3C2=O)cc1 was tested. Which outcome did it give?
**A.** Its outcome is “inactive”.

**Q.** With CCOC(=O)c1cc(-c2ccc(/C=C3/C(=O)N(c4ccc(C(=O)O)cc4)N=C3C)o2)ccc1Cl as the molecule, how does the outcome read?
**A.** Its outcome is “inactive”.

**Q.** For NS(=O)(=O)c1ccc(NC(=S)NNC(=O)c2ccc(Br)o2)cc1, which outcome is on record?
**A.** Its outcome is “inactive”.

**Q.** With O=C1C(Cl)=C(N2CCC(C(=O)O)CC2)C(=O)c2ccccc21 as the molecule, how does the outcome read?
**A.** The outcome was “inactive”.
